Test results from article PMC7862700, “An all-to-all approach to the identification of sequence-specific readers for epigenetic DNA modifications on cytosine”.

Columns and labels:
Assay in all cases: DAPPL (digital affinity profiling via proximity ligation, sequencing); 10 mM Tris-HCl pH 7.5, 50 mM NaCl, 1 mM DTT, 4% glycerol, room temperature, 30 min; GST-TFs on glutathione beads, 16-mer random dsDNA library, 0.1% formaldehyde crosslink after washing; high values mean tight binding
Settings in all cases: protein: recombinant; tags: N-terminal GST; dsDNA, one strand shown
[1] = molecular target: T1, FEV (Homo sapiens, UniProt Q99581 1-238)
T1 sequence: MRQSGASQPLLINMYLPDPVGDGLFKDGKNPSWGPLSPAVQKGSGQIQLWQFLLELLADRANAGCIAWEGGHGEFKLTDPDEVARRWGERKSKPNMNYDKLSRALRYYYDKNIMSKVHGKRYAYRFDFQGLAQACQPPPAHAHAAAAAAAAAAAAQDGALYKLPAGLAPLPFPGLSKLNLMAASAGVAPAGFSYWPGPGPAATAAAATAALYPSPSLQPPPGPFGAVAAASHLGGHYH
How it was run: (§1)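 GST fusions of human transcription factors were expressed in yeast and captured with glutathione beads. Once given DNA barcodes and pooled alongside a tag-only sample, they were incubated for 30 min at room temperature with 200 nmole of a random double-stranded 16-mer DNA library in Tris/NaCl/DTT/glycerol buffer, then washed, crosslinked (0.1% formaldehyde), proximity-ligated, PCR-amplified and sequenced on an Illumina NextSeq500. The binding signal of each hexamer is its read frequency for a factor divided by its frequency for the tag-only sample.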

[2] = molecular target: ETV5 (Homo sapiens, UniProt P41161 1-510)
Sequence of ETV5 (P41161 whole entry): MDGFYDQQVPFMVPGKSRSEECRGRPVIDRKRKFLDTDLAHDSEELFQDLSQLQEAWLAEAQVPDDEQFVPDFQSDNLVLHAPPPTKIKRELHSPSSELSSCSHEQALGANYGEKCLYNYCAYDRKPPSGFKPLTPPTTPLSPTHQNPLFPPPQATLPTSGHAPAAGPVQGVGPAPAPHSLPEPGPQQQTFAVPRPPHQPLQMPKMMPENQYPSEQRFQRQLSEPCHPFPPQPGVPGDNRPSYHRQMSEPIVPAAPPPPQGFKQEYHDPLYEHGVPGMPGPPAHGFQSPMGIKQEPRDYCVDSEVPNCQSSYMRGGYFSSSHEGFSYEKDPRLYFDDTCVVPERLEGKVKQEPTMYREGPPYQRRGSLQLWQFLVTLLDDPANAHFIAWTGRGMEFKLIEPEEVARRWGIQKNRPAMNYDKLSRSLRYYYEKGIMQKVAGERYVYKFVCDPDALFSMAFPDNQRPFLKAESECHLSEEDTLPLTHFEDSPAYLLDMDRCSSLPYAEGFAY
How it was run: as §1

[3] = molecular target: T2, SPIC (Homo sapiens, UniProt Q8N5J4 1-248)
T2 sequence: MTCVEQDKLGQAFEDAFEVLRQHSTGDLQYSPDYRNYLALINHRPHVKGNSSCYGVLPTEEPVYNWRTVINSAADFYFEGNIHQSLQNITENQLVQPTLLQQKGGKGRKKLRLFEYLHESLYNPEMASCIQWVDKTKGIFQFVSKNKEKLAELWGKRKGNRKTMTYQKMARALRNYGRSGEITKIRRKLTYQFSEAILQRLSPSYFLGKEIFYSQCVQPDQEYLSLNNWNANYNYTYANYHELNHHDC
How it was run: as §1

[4] = molecular target: ELF4 (Homo sapiens, UniProt Q99607 1-663)
Sequence of ELF4 (Q99607 whole entry): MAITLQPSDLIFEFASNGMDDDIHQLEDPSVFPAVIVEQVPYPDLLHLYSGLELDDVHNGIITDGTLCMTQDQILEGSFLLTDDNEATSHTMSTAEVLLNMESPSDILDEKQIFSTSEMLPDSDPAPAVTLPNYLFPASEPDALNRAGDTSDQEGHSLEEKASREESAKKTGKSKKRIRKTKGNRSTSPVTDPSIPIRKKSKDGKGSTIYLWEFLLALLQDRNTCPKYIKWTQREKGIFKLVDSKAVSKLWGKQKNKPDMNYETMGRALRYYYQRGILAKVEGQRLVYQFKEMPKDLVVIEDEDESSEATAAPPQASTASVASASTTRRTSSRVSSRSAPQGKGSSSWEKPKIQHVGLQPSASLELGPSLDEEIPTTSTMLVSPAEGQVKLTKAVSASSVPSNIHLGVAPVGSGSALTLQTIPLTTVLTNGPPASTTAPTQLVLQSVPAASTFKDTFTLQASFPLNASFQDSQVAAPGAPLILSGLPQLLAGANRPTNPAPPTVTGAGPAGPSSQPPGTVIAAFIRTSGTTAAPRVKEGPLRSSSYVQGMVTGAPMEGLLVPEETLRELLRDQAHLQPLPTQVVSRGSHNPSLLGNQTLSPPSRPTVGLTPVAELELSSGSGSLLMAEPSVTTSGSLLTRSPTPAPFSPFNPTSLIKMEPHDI
How it was run: as §1

[5] = molecular target: T3, ELK4 (Homo sapiens, UniProt P28324-2 1-405)
T3 sequence: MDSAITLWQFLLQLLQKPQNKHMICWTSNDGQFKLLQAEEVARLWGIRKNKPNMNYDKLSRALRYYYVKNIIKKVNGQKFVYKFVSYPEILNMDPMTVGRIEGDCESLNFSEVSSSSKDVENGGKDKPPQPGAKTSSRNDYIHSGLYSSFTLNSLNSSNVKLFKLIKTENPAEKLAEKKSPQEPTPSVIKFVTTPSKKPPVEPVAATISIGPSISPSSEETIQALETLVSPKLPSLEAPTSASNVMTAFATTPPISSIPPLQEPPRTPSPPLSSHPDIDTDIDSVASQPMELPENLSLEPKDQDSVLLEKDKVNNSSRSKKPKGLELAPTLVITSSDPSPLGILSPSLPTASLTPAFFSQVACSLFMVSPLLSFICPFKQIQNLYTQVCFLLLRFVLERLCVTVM
How it was run: as §1

[6] = molecular target: T4, ETV2 (Homo sapiens, UniProt O00321 1-342)
T4 sequence: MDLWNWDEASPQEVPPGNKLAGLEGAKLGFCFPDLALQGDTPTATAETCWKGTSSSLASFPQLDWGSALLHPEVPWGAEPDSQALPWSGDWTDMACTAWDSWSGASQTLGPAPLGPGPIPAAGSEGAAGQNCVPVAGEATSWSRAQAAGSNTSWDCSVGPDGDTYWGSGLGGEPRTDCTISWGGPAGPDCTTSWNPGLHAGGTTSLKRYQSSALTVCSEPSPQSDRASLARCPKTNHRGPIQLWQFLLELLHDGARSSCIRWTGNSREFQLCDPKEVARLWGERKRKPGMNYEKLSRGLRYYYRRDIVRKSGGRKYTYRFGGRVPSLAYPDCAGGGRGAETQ
How it was run: as §1

[7] = molecular target: T5, ELF3 (Homo sapiens, UniProt P78545 1-371)
T5 sequence: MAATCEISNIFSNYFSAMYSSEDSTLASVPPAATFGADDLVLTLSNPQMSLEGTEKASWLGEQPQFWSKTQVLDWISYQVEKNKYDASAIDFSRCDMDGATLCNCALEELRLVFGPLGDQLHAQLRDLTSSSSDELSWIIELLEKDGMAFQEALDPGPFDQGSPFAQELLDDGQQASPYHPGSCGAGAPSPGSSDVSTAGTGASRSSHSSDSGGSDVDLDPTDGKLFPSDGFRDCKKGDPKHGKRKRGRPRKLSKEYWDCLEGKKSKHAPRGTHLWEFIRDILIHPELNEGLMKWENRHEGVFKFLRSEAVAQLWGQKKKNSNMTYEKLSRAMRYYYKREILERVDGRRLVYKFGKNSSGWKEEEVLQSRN
How it was run: as §1

[8] = molecular target: ETV1 (Homo sapiens, UniProt P50549 1-477)
Sequence of ETV1 (P50549 whole entry): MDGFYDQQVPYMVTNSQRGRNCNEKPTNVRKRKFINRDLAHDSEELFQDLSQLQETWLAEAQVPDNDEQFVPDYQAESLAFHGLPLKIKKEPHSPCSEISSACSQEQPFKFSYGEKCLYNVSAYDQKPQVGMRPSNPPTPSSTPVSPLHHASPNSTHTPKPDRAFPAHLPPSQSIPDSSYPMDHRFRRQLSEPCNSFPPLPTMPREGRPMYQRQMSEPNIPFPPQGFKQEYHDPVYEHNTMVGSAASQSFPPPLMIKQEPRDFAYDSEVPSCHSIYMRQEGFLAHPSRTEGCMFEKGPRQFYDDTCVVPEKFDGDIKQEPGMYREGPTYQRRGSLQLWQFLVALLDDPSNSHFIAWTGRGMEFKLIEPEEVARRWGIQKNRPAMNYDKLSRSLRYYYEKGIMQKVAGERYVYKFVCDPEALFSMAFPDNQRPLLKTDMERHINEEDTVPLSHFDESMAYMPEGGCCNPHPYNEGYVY
How it was run: as §1

[9] = molecular target: T6, ERF (Homo sapiens, UniProt P50548 1-548)
T6 sequence: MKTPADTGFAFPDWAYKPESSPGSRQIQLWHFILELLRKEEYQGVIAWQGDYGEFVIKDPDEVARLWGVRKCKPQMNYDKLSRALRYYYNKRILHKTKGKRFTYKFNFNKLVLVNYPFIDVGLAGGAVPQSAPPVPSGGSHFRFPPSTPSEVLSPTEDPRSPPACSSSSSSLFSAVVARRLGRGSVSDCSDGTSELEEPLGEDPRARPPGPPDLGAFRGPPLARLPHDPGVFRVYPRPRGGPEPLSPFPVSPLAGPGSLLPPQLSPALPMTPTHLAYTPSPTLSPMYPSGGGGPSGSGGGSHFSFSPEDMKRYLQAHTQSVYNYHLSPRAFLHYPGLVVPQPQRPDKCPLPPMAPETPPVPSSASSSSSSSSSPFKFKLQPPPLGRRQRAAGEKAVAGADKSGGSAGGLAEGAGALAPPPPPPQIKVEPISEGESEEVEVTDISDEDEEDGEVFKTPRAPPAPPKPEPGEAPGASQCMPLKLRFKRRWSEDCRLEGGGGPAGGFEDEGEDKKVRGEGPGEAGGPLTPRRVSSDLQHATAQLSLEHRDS
How it was run: as §1

[10] = molecular target: T7, ETV3L (Homo sapiens, UniProt Q6ZN32 1-361)
T7 sequence: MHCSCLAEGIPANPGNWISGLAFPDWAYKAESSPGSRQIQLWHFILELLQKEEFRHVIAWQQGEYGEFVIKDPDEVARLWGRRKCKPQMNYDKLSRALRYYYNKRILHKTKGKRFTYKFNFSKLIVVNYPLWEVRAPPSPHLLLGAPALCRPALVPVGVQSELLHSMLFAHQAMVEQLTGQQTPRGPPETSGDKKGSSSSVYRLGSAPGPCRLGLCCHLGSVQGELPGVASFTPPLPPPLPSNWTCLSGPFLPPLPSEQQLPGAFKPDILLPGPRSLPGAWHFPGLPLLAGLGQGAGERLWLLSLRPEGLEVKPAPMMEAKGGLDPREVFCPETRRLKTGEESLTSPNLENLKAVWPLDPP
How it was run: as §1

[11] = molecular target: T8, ETS2 (Homo sapiens, UniProt P15036 1-469)
T8 sequence: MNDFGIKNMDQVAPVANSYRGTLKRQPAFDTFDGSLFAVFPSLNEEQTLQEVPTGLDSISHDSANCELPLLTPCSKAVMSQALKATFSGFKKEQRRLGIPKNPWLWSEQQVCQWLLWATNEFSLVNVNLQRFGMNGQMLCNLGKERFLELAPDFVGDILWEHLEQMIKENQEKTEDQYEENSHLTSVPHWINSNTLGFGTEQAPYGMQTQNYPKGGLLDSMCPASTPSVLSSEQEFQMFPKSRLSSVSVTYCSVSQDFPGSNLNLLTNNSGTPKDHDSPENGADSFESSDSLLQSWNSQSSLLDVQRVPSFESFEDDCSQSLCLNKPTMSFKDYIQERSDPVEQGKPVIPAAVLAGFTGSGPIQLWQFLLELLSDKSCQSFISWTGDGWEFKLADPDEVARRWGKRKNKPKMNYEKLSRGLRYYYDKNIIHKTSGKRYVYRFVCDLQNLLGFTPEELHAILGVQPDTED
How it was run: as §1

[12] = molecular target: T9, SPDEF (Homo sapiens, UniProt O95238 1-335)
T9 sequence: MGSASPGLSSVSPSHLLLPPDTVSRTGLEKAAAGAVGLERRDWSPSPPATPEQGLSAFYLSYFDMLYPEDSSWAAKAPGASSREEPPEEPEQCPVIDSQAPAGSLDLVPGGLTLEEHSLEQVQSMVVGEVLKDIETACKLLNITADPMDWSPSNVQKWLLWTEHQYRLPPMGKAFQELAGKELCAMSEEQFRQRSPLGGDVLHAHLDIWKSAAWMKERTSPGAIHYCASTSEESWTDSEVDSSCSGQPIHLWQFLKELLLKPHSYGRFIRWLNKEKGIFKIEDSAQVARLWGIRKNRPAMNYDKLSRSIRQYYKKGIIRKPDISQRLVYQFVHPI
How it was run: as §1

[13] = molecular target: T10, ETV7 (Homo sapiens, UniProt Q9Y603 1-341)
T10 sequence: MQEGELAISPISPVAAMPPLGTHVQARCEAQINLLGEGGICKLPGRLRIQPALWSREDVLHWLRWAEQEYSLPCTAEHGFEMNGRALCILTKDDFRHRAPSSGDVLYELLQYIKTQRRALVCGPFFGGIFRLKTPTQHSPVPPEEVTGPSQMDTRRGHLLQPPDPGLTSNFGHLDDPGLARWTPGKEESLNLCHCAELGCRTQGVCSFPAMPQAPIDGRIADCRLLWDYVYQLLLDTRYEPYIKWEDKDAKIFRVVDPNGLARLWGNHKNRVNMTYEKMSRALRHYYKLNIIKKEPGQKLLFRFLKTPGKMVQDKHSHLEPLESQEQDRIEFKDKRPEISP
How it was run: as §1

[14] = molecular target: T11, ELF5 (Homo sapiens, UniProt Q9UKW6-2 1-255)
T11 sequence: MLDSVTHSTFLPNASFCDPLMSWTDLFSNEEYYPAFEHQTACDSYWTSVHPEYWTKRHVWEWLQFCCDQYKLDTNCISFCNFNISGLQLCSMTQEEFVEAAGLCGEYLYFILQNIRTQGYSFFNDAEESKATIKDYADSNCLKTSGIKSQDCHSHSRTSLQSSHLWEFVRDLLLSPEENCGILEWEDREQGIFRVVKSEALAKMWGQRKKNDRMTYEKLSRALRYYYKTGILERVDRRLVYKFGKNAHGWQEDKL
How it was run: as §1

[15] = molecular target: T12, ETV3 (Homo sapiens, UniProt P41162-2 1-143)
T12 sequence: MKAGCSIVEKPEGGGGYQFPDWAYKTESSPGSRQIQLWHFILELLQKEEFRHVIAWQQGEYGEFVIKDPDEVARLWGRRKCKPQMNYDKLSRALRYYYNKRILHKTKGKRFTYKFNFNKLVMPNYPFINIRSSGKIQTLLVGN
How it was run: as §1

[16] = molecular target: ETV6 (Homo sapiens, UniProt P41212 1-452)
Sequence of ETV6 (P41212 whole entry): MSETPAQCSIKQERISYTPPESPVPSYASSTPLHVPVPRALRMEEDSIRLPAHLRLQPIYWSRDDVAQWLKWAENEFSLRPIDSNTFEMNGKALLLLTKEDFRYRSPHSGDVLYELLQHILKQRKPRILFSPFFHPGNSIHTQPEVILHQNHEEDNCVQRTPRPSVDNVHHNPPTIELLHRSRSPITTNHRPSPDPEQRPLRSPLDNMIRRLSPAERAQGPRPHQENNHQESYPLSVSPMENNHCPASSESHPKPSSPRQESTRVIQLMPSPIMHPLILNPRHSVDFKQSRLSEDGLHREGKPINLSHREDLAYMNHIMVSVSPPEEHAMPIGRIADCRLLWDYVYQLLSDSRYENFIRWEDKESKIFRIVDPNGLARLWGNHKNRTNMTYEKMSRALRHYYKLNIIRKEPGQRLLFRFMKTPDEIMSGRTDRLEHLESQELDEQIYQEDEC
How it was run: as §1

| Sequence | binding signal [1] | binding signal [2] | binding signal [3] | binding signal [4] | binding signal [5] | binding signal [6] | binding signal [7] | binding signal [8] | binding signal [9] | binding signal [10] | binding signal [11] | binding signal [12] | binding signal [13] | binding signal [14] | binding signal [15] | binding signal [16] |
| --- | --- | --- | --- | --- | --- | --- | --- | --- | --- | --- | --- | --- | --- | --- | --- | --- |
| CCTTGT | 1.09 fold enrichment (6-mer frequency, TF over GST control) | 1.32 fold enrichment (6-mer frequency, TF over GST control) | 1.11 fold enrichment (6-mer frequency, TF over GST control) | 1.29 fold enrichment (6-mer frequency, TF over GST control) | 1.37 fold enrichment (6-mer frequency, TF over GST control) | 1.03 fold enrichment (6-mer frequency, TF over GST control) | 1.08 fold enrichment (6-mer frequency, TF over GST control) | 1.26 fold enrichment (6-mer frequency, TF over GST control) | 1.29 fold enrichment (6-mer frequency, TF over GST control) | 1.05 fold enrichment (6-mer frequency, TF over GST control) | 1.26 fold enrichment (6-mer frequency, TF over GST control) | 1.37 fold enrichment (6-mer frequency, TF over GST control) | 1.19 fold enrichment (6-mer frequency, TF over GST control) | 1.52 fold enrichment (6-mer frequency, TF over GST control) | 1.31 fold enrichment (6-mer frequency, TF over GST control) | 1.06 fold enrichment (6-mer frequency, TF over GST control) |
| GTGTTT | 1.09 fold enrichment (6-mer frequency, TF over GST control) | 1.14 fold enrichment (6-mer frequency, TF over GST control) | 1.21 fold enrichment (6-mer frequency, TF over GST control) | 1.18 fold enrichment (6-mer frequency, TF over GST control) | 1.11 fold enrichment (6-mer frequency, TF over GST control) | 1.02 fold enrichment (6-mer frequency, TF over GST control) | 1.17 fold enrichment (6-mer frequency, TF over GST control) | 1.21 fold enrichment (6-mer frequency, TF over GST control) | 1.12 fold enrichment (6-mer frequency, TF over GST control) | 1.18 fold enrichment (6-mer frequency, TF over GST control) | 1.19 fold enrichment (6-mer frequency, TF over GST control) | 1.22 fold enrichment (6-mer frequency, TF over GST control) | 1.2 fold enrichment (6-mer frequency, TF over GST control) | 1.23 fold enrichment (6-mer frequency, TF over GST control) | 1.15 fold enrichment (6-mer frequency, TF over GST control) | 1.2 fold enrichment (6-mer frequency, TF over GST control) |
